# Source: PubChem
# Compounds with a hit are over-represented: about 1.2% of the library has one in this group of screens.
# Shn3 3UTR inh = Schnurri-3 reporter inhibition in Clone20 osteoblasts. Clone20 osteoblast Shn3 3'UTR firefly luciferase, 24 h. inhibition, % at 12.5 µM. 360,000 compounds, 0.52% hits;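 active = mean inhibition of at least 75% with every replicate also reaching 75%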;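 note: 0% = median of neutral control wells and 100% = pilot-screen positive control compound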
# SRC1 inh = human NCOA1 inhibition; Q15788; HEK293 GAL4-SRC1 luciferase reporter, luminescence; inhibition, % at 3.6 µM; 360,000 compounds, 0.12% hits; AID 588354;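 active = inhibition above the campaign mean plus 3 SD, with each screening campaign given its own cutoff, cut at about 60% in these data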;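 note: 0% = DMSO treated cells and 100% = gossypol at 36 µM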
# Target sequence (Q15788 whole entry, looked up, the tested form may be a part): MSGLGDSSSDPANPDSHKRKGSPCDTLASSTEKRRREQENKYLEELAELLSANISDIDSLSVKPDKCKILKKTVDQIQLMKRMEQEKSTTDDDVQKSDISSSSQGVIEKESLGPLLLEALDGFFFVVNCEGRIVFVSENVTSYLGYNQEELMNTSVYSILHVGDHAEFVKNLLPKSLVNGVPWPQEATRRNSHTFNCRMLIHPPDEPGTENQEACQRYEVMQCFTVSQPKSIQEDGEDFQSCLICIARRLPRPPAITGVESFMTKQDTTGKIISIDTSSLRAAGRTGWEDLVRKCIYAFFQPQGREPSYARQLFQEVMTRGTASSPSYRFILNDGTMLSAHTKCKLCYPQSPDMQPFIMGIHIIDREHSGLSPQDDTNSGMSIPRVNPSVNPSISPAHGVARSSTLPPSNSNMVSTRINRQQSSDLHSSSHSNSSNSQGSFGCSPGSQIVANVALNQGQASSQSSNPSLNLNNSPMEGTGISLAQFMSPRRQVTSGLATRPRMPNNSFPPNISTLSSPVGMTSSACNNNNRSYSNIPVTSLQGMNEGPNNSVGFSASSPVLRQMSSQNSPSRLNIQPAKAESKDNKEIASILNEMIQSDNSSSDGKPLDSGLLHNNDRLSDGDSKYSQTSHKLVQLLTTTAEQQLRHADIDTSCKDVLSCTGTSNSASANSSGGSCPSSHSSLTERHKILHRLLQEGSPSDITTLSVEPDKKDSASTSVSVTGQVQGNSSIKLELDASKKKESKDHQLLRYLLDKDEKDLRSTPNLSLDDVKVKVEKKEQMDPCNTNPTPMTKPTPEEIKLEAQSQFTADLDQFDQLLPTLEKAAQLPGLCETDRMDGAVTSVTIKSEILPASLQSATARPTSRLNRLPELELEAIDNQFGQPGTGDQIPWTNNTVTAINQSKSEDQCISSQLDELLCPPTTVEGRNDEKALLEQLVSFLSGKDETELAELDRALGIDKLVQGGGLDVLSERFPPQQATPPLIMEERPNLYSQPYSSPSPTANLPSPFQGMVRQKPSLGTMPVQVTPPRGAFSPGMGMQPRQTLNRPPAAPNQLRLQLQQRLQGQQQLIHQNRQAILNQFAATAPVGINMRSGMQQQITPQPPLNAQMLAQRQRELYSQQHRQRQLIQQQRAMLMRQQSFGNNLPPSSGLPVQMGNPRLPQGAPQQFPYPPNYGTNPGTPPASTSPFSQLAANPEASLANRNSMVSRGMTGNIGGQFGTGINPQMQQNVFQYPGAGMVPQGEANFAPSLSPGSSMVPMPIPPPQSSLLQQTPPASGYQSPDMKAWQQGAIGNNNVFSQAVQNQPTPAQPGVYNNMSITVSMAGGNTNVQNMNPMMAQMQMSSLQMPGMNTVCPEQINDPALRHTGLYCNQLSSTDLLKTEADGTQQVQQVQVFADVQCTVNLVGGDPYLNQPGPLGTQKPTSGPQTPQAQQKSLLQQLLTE
# SRC3 inh = human NCOA3 inhibition. HEK293 GAL4-SRC3 luciferase reporter, luminescence. Q9Y6Q9. inhibition, % at 3.6 µM. AID 588352. 360,000 compounds, 0.17% hits;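 active = inhibition above a per-campaign cutoff, the mean of all compounds plus 3 SD, cut at about 60% in these data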;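 note: 0% = DMSO-treated cells and 100% = gossypol-treated cells at 36 µM; higher means less SRC3-driven luciferase light from the GAL4 reporter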
# EBV LMP1 NFkB = Epstein-Barr LMP1 NF-kappaB reporter inhibition; inhibition, % at 12.5 µM; LMP1-induced NF-kappaB luciferase reporter cells, luminescence; 350,000 compounds, 0.69% hits; AID 504558; in the data active = inhibition above about 41%;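 note: 0% = neutral control wells and 100% = reference inhibitor control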
# NCOA2 inhibitor = inhibits human steroid receptor coactivator 2; AID 651957; inhibition, % at 9 µM; HEK293 GAL4-SRC2 luciferase reporter, luminescence; 370,000 compounds, 0.17% hits; Q15596;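 active = inhibition above the mean inhibition of all tested compounds plus 3 SD, set per campaign, cut at about 52% in these data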;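 note: 0% = DMSO treated cells and 100% = cells given Gossypol at 36 µM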
# LRH-1 inv ag = NR5A2 inverse agonism in reporter assay. inhibition, % at 3.6 µM. 360,000 compounds, 0.13% hits. HEK293T StAR-luciferase reporter, LRH-1 transfected, 24 h. AID 602396;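 active = inhibition above the mean inhibition of all tested compounds plus 3 SD, cut at about 73% in these data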;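 note: 0% = DMSO wells and 100% = reporter-only cells lacking LRH-1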
# * marks the source's active call; other numbers are inactive results; i = inactive; x = no result given.
SMILES,Shn3 3UTR inh,SRC1 inh,SRC3 inh,EBV LMP1 NFkB,NCOA2 inhibitor,LRH-1 inv ag
N#Cc1cccc(Cn2ccc3ccc(-c4ccc5ccn(Cc6ccccc6)c5c4)cc32)c1,x,x,x,x,-6,x
C[C@@H]1CCCN1c1cccc2c1S(=O)(=O)N1CC[C@@H](C1)O2,x,x,x,x,3,x
CN1/C(=C\C=N\NC(=O)c2ccc(O)cc2)C(C)(C)c2ccccc21,88*,10,16,6,-22,-10
COc1ccc(-c2noc(C3CCCN(C(=O)NC4CCC(C)CC4)C3)n2)cc1 (stereo unspecified),x,x,x,x,-45,x
COc1ccc(-n2nnnc2S(=O)(=O)Cc2ccc(C(=O)O)cc2)cc1,2,-16,8,27,-5,-11
O=C1c2cccc3c(O)ccc(c23)C(=O)N1c1ccc(Cl)cc1,2,1,-5,60*,-12,-16
O=[N+]([O-])c1ccccc1N=Nc1c(O)[nH]c2ccc(F)cc12,85*,-46,-53,-63,-33,-12
O=C(O)c1ccc(/C=N/NC(=O)c2ccc3c(c2)OCCO3)cc1,-44,-14,-28,0,-71,-20
Nc1nc(N)nc(-c2cc([N+](=O)[O-])ccc2O)n1,-24,12,-3,-19,-16,5
O=C(N/N=C/c1cc(Br)ccc1O)C(=O)Nc1ccccc1OC(F)(F)C(F)F,85*,22,60,30,4,-17
CCOC(=O)N1CCN(C(=O)C2CCC(=O)N(Cc3ccccc3OC)C2)CC1 (stereo unspecified),-21,-5,5,46*,-12,14
O=C(NCCN1CCC(Cc2ccccc2)CC1)C1CCCN(S(=O)(=O)c2ccccc2[N+](=O)[O-])C1 (stereo unspecified),x,x,x,x,32,x
COc1cccc(OCCn2cc(C(=O)c3ccco3)c3ccccc32)c1,15,-5,15,-5,-7,-11
COc1ccc([C@H]2N[C@]3(CCCN(Cc4ccco4)C3=O)[C@H]3C(=O)N(Cc4ccccc4)C(=O)[C@@H]23)cc1,-7,-12,-25,46*,4,1
Cc1ccc(-c2nc(NC(=O)c3nn(C)cc3[N+](=O)[O-])sc2C)cc1C,93*,-34,15,-28,10,8
S=C(NN=Cc1ccccn1)N(Cc1ccccn1)Cc1ccccn1,81,-13,-50,8,-29,-30
O=C(O)C1CCCN1c1nc(-c2ccc(Cl)c(Cl)c2)cc(C(F)(F)F)n1 (stereo unspecified),5,53,72*,37,-16,92*
COc1ccc(-c2nc3ccccn3c2NCc2ccc3c(c2)OCO3)cc1,-31,-82,-43,-14,-45,-37
O=S(=O)(c1ccc(Cl)cc1)N1CCCC1c1nc(-c2ccc(Cl)cc2)no1 (stereo unspecified),49,-3,7,-31,95*,-1
Cc1cc(C(=O)Nc2cccc(C(=O)O)c2)oc1C,61,-154,-87,66*,-54,-146
O=C(C(=O)N1CCC(CNC(=O)c2sc3ccccc3c2Cl)CC1)c1cccs1,x,x,x,x,13,x
Cc1c(C)n(CC(O)CN2CCN(C)CC2)c2ccccc12 (stereo unspecified),-12,-4,16,60*,-7,-1
COC(=O)[C@]12C[C@H](CC(=O)NCC3CCCCC3)C(=O)N(Cc3ccc(Cl)cc3Cl)C1=C[C@H](COCc1ccccc1)O[C@@H]2C,x,x,x,x,15,x
Cc1cccc(-c2noc(CCC(=O)NCc3ccco3)n2)c1,-10,5,-15,-2,-2,3
Cc1nc2c(=O)n(C)c(=O)n(C)c2nc1Cl,97*,-9,-27,-32,-24,-85
SMILES,Shn3 3UTR inh,SRC1 inh,SRC3 inh,EBV LMP1 NFkB,NCOA2 inhibitor,LRH-1 inv ag
O=C(CSc1nc2c(c(=O)n1-c1ccc(Br)cc1)SCC2)NCc1ccco1,92*,-9,6,1,-7,-35
C=C1C(=O)OC2CC1C(OC(C)=O)CC(C)=CCCC(C)=CCCC2(C)O (stereo unspecified),94*,33,62*,x,44,46
Cc1sc2ncnc(N3CCN(S(=O)(=O)c4ccc(C(C)(C)C)cc4)CC3)c2c1C,73,-36,-5,29,-21,0
Fc1ccc(-n2nnnc2-c2cnc(-c3cccs3)nc2C(F)(F)F)cc1,90*,30,26,35,28,5
O=C(Nc1ccc2nc3n(c(=O)c2c1)CCCCC3)c1cc([N+](=O)[O-])ccc1F,96*,7,-9,-5,37,37
Brc1ccc(N=Nc2ccc3ccccc3n2)cc1,82,14,36,63*,15,-7
Cc1ccc(NC(=O)Nc2cccc([N+](=O)[O-])c2)cc1F,27,-43,-35,10,-50,-97
O=C(c1ccncc1)N1CCC(Oc2cccnc2)CC1,x,x,x,x,22,x
O=S(=O)(Nc1cc(Sc2ncn[nH]2)c(O)c2ccccc12)c1ccccc1,93*,89*,84*,1,70*,89*
CCc1ccc(O)c(CNCCNCc2cc(CC)ccc2O)c1,86*,11,12,27,-7,-2
Cc1ccc2c(c1)N(CC(=O)N1CCCC1)C(=O)c1cccnc1O2,8,-1,18,61*,-8,-4
CCC[C@@H](/C=C/C(=O)OC(C)(C)C)Sc1ccc(N)cc1,x,x,x,x,-7,x
COc1ccc(/C=N/N=C/c2ccc(OC)c(OC)c2)cc1OC,-1,14,1,44*,-15,-11
Cc1ccc(C)c(S(=O)(=O)N2CCN(CC(=O)N3CCc4ccccc4C3)CC2)c1,4,-6,-3,57*,-7,16
CCN(CC)CCNC1=NCCn2c1cc1cc(OC)ccc12,-21,4,5,-18,-28,-10
CCc1ccc(/C=C2\SC(=S)N(CCCC(=O)Nc3cc(C)on3)C2=O)cc1,65,14,1,37,77*,9
O=C(NCCc1ccccc1)OCc1cn(Cc2ccc(Cl)cc2)nn1,x,x,x,x,-17,x
CC(=O)c1ccc(NC(=O)NC2CCCCN(Cc3cccc(Cl)c3)C2=O)cc1 (stereo unspecified),x,x,x,x,10,x
COc1ccc(CNC(=O)COC(=O)[C@@H]2CCCN2C(=O)c2cccs2)cc1,9,-4,6,45*,-22,-18
O=C1N(c2ccccc2)CC2C(c3ccccc3)C(c3ccccc3)N3CCCC123 (stereo unspecified),x,x,x,x,25,x
CCCCCCC(=O)N(O)C1CC(=O)N(c2ccc(C)cc2)C1=O (stereo unspecified),7,5,16,51*,33,11
C=CCN(CC#CC1=CCCCC1)Cc1ccccc1,x,x,x,x,1,x
Cn1cccc1C(=O)NC(=O)COC(=O)c1ccc(S(C)(=O)=O)c([N+](=O)[O-])c1,98*,-10,-12,-1,x,-19
CC(=O)c1c(C)[nH]c(C(=O)Nc2nc(-c3ccc(Cl)cc3)cs2)c1C,-19,-20,-13,23,-25,-15
